Measurements as given in PubChem BioAssay.
Activity calls are given as the source filed them. Unless noted, the rule behind the calls is not given here.

Legend:
[1] = test system: XIP peptide (Xip251-270) binding; experiment: XIP fragment 251-270 binding compounds – biochemical, small-molecule microarray, fluorescence 635/667 nm, 0.1 µg/mL protein, primary screen (AID 1182); details: fluorescent protein binding, 635 nm, higher = more signal, called active from +8 up or from −8 down
XIP peptide (Xip251-270) = experiment: compounds binding XIP fragment 251-270 – biochemical, small-molecule microarray, fluorescence 635/667 nm, 0.5 µg/mL protein, primary screen (AID 1183); details: fluorescence 635 nm, higher = more signal
[2] = blood-stage malaria parasite viability loss – strain 3D7, DAPI fluorescence, 100 nL, primary screen (AID 1184);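 note: parasites grown inside human red blood cells in medium with human serum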; details: P. falciparum 3D7 growth, 3 d, higher = more signal
[3] = molecular target: Homeobox protein Hox-A13 (Mus musculus) (UniProt Q62424); experiment: disruptors of Hoxa13 oligonucleotide interaction – biochemical, fluorescence polarization, labeled oligonucleotide, primary screen (AID 1185); details: Hoxa13:DNA binding, 15 min, higher = more signal, called active from +8 up or from −8 down
Sequence of Homeobox protein Hox-A13 (Mus musculus) (Q62424 whole entry, looked up): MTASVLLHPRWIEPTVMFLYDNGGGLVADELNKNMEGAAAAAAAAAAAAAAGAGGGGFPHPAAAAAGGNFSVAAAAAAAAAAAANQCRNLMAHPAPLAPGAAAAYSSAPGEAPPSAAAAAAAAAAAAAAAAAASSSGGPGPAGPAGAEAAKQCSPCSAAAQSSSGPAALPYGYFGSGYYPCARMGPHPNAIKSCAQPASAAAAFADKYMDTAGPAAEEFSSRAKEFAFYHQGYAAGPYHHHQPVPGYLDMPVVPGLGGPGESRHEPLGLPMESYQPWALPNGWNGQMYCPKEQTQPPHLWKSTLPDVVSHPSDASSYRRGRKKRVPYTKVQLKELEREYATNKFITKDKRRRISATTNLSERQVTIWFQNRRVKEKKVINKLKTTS

[4] = blockers of DNA damage checkpoint Chk1 activation – imaging, HeLa, hydroxyurea, phospho-Chk1 antibody, percent positive cells, primary screen (AID 1186); details: hydroxyurea-induced phospho-Chk1 immunofluorescence imaging, higher = more signal
[5] = blockers of DNA damage checkpoint Chk1 activation – imaging, HeLa, hydroxyurea, phospho-Chk1 nuclear intensity, primary screen (AID 1187); details: hydroxyurea-induced phospho-Chk1 immunofluorescence imaging, higher = more signal

**Q.** For `NCCCCCCNC(=O)[C@@H]1C[C@@H]2C(=O)N3CCC[C@H]3C(=O)N2[C@@H]1c1cccc(OCCO)c1`, which composite z-score [1] is on record?
**A.** 2.08 (inactive)

**Q.** And the composite z-score (XIP peptide (Xip251-270))?
**A.** 0.2

**Q.** And the z-score [2]?
**A.** -0.772

**Q.** What about the z-score [3] of the same compound?
**A.** -4.9 (inactive)

**Q.** And the z-score [4]?
**A.** -0.705 (inactive)

**Q.** And the z-score [5]?
**A.** -0.405 (inactive)

**Q.** With `COc1ccc([Si](C)(C)[C@H]2[C@H](CCO)O[C@@]3(C(=O)N(Cc4ccc(NC(=O)[C@H](C)O)cc4)c4ccccc43)[C@@H]2C)cc1` as the compound, how does the composite z-score [1] read?
**A.** 3.4 (inactive)

**Q.** And the composite z-score (XIP peptide (Xip251-270))?
**A.** 0.596

**Q.** And the z-score [2]?
**A.** -2.7

**Q.** What about the z-score [3] of the same compound?
**A.** -4.86 (inactive)

**Q.** And the z-score [4]?
**A.** -0.704 (inactive)

**Q.** What about the z-score [5] of the same compound?
**A.** -0.43 (inactive)

**Q.** Which composite z-score [1] does the source give for `COCCOC(=O)N1C(=O)[C@@]2(c3ccccc31)[C@H](C(=O)N1CCN(c3ncccn3)CC1)[C@H]1C(=O)O[C@H](c3ccccc3)[C@H](c3ccccc3)N1[C@@H]2c1ccccc1OCCO` here?
**A.** 0.044 (inactive)

**Q.** And the composite z-score (XIP peptide (Xip251-270))?
**A.** 0.597

**Q.** And the z-score [2]?
**A.** -1.99

**Q.** And the z-score [3]?
**A.** -1.77 (inactive)

**Q.** And the z-score [4]?
**A.** -0.356 (inactive)

**Q.** And the z-score [5]?
**A.** -0.484 (inactive)

**Q.** What does the source list for `O=C(NC1CC1)[C@@H]1c2ccccc2C(=O)N(Cc2ccc(OC(F)(F)F)cc2)[C@H]1c1ccc(CO)cc1`?
**A.** composite z-score [1]: 2.46 (inactive); composite z-score (XIP peptide (Xip251-270)): 0.0303; z-score [2]: 0.599; z-score [3]: -3.51 (inactive); z-score [4]: -0.453 (inactive); z-score [5]: -0.577 (inactive)

**Q.** Which results are given for `CCCCCCc1nc(Cc2cc(OC)c(OC)c(OC)c2)cc2c1[Si](C(C)C)(C(C)C)O[C@H]2c1ccccc1`?
**A.** composite z-score [1]: -0.0565 (inactive); composite z-score (XIP peptide (Xip251-270)): 0.103; z-score [2]: -2.34; z-score [3]: -3.15 (inactive); z-score [4]: 0.252 (inactive); z-score [5]: -0.409 (inactive)

**Q.** With `C=CCC(OC(C)=O)[C@@H]1[C@@H](N(Cc2ccc(-c3cccc(C(F)(F)F)c3)o2)C(=O)Cc2ccc(F)cc2)c2cc(OCCCO)ccc2N1C(=O)Cc1ccc2ccccc2c1` (stereo partly drawn) as the compound, how does the composite z-score [1] read?
**A.** -0.068 (inactive)

**Q.** What about the composite z-score (XIP peptide (Xip251-270)) of the same compound?
**A.** -0.293

**Q.** And the z-score [2]?
**A.** -0.328

**Q.** What about the z-score [3] of the same compound?
**A.** -0.668 (inactive)

**Q.** And the z-score [4]?
**A.** 0.19 (inactive)

**Q.** And the z-score [5]?
**A.** 0.0472 (inactive)

**Q.** For `[N-]=[N+]=Nc1ccccc1[C@@H]1OC(c2ccc(OCCCO)cc2)=N[C@]1(CCS(=O)(=O)c1ccccc1)C(=O)NCC(O)CO` (stereo partly drawn), which composite z-score [1] is on record?
**A.** 0.0574 (inactive)

**Q.** And the composite z-score (XIP peptide (Xip251-270))?
**A.** 0.947

**Q.** And the z-score [2]?
**A.** -2.21

**Q.** And the z-score [3]?
**A.** -3.99 (inactive)

**Q.** What about the z-score [4] of the same compound?
**A.** 0.0401 (inactive)

**Q.** What about the z-score [5] of the same compound?
**A.** 0.225 (inactive)

**Q.** Which composite z-score [1] does the source give for `COCCCN1C(=O)[C@@]2(c3ccc([N+](=O)[O-])cc3)CC(=O)N(CC34CC5CC(CC(C5)C3)C4)[C@@H]2c2ccc(CO)cc21` here?
**A.** 0.264 (inactive)

**Q.** What about the composite z-score (XIP peptide (Xip251-270)) of the same compound?
**A.** 0.578

**Q.** And the z-score [2]?
**A.** -0.243

**Q.** What about the z-score [3] of the same compound?
**A.** -0.113 (inactive)

**Q.** And the z-score [4]?
**A.** -0.313 (inactive)

**Q.** What about the z-score [5] of the same compound?
**A.** -0.793 (inactive)
